# Bioassay records as filed in PubChem.
# Most compounds without a hit are left out; they make up all but 5.8% or so of the library.
# KB-V1 cytotox: qHTS assay for MDR1-selective chemotherapeutics: Primary screen using the drug-selected MDR subline cells KB-V1. Potency, µM (doses to about 46.1 µM), hits mostly cytotoxic. KB-V1 MDR cells viability, CellTiter-Glo, 72 h. 400,000 tested, 3.4% active; also: % is scaled to controls: 0 for no effect and ±100 for the full control effect; nearly all actives have a fitted effect of over 60% in size
#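 Compound-treated KB-V1 multidrug-resistant cells, 72 h, 37 degrees C; viability by CellTiter-Glo. Fitted qHTS curves give the values.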
# KB-3-1 tox: qHTS assay for MDR1-selective chemotherapeutics: Primary screen using the parental adenocarcinoma cell KB-3-1 | KB-3-1 viability, CellTiter-Glo ATP luminescence, 72 h | Potency, µM (series often up to 46.1 µM), most hits filed as cytotoxic | 400,000 tested, 1.4% active; also: % is scaled to controls: 0 for no effect and ±100 for the full control effect; nearly all actives have a fitted effect of over 60% in size
#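 72 h, 37 °C compound treatment of KB-3-1 parental cells; CellTiter-Glo added, 10 min, luminescence read. Data corrected against DMSO-only plates and normalized before curve fitting.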
# SW480 rereplic: A quantitative high throughput screen for small molecules that induce DNA re-replication in SW480 colon adenocarcinoma cells; Potency, µM (highest dose often 46.1 µM), for inactives: at the top dose re-replication activation, actives largely listed as activators; SW480 DNA re-replication, Hoechst DNA content imaging, 48 h; 340,000 tested, 1.8% active; AID 624297, 2012; also: % of control where 0% means no effect; nearly all actives have a fitted effect of over 55% in size
#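 Image-based DNA-content assay: after two days of treatment, nuclei were labelled with the DNA dye Hoechst and imaged, and hits were compounds raising the count of nuclei showing high fluorescence intensity.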
# 12-LOX inh: Primary qHTS assay for inhibitors of human arachidonate 12S-lipoxygenase (ALOX12): Round 2; AID 1671190, 2021; Potency, µM (titrated, usually from 108 µM), for the others: at the highest dose activity change, negative = inhibition, usual class: inhibitors; Polyunsaturated fatty acid lipoxygenase ALOX12 (Homo sapiens), P18054; 580,000 tested, 1.1% active; purified 12hLO, xylenol orange hydroperoxide absorbance; also: % is scaled to controls: 0 for no effect and ±100 for the full control effect
# Target sequence (P18054 whole entry, looked up): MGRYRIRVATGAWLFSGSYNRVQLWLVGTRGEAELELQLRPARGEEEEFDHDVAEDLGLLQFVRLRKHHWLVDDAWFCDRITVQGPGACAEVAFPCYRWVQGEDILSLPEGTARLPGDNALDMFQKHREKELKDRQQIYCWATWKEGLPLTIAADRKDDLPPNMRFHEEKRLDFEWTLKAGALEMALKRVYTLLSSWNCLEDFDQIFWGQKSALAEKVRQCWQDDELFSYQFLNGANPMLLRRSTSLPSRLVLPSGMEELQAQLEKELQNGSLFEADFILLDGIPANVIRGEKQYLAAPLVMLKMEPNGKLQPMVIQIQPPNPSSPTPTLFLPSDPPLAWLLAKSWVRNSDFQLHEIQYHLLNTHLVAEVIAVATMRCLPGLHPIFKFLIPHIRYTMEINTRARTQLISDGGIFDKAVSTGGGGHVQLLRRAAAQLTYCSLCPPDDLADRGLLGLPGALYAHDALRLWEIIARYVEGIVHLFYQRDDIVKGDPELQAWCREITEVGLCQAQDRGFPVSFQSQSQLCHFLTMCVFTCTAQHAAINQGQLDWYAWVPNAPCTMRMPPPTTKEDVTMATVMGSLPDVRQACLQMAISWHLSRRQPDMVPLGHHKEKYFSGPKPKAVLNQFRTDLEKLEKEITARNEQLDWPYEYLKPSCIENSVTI
#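 Purified human 12hLO (150 nM final) in 25 mM Hepes, 0.01% Triton X-100, pH 7.0 was preincubated 15 min at room temperature with compound. Then 40 uM arachidonic acid was added, 30 min. Hydroperoxide was read by Fe-XO absorbance ratio 573/405 nm.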
# PINK1 expr mod: A Quantitative High throughput Screen to Identify Chemical Modulators of PINK1 Expression | PINK1 immunofluorescence, high-content cytometry, 24 h | Potency, µM (top dose mostly 76.6 µM), inactives show top-dose activation (PINK1 increase), actives largely listed as activators | 410,000 tested, 0.2% active; active = well fitted activation curve with a large enough effect; inconclusive = small, poorly fitted or top-dose-only effect; cell line not stated here; also: % of control where 0% means no effect; nearly all actives have a fitted effect of over 65% in size
#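 PINK1 protein, normally rapidly degraded, was detected by immunofluorescence after 24 hour compound treatment of a stable cell line. Titration data (5 concentrations) came from laser-scanning cytometry, with CCCP-treated wells as controls.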
# MCF10A rerep: A quantitative high throughput screen for small molecules that induce DNA re-replication in MCF 10a normal breast cells | MCF 10A DNA re-replication, Hoechst nuclear intensity, 48 h | Potency, µM (titrated, usually from 46.1 µM), for the others: at the top dose activity, positive = re-replication, hits mostly activators | 350,000 tested, 2.9% active | AID 624296, 2012; also: % of control where 0% means no effect; nearly all actives have a fitted effect of over 50% in size
# The depositor's hits bear a star; i = inactive; ? = inconclusive; nt = not tested or not shown; ! = not confirmed by another sample; [ ] = dose if it differs, or a comment. Unless noted, calls follow the shape of the dose curve; as a rule, active = well fitted curve in the direction sought with a large enough effect; inconclusive = small, poorly fitted or top-dose-only effect, or another doubt; inactive = no such curve, though single readings can be large; an effect the other way counts as inactive or inconclusive. Potency is read from the fitted curve at half-maximal effect.
SMILES,KB-V1 cytotox,KB-3-1 tox,SW480 rereplic,12-LOX inh,PINK1 expr mod,MCF10A rerep
CCOC(=O)c1c(/N=C/N(C)C)sc(/C=N/Nc2ccccc2)c1-c1ccc(Cl)cc1,i,i,?,?,-3%,21µM*
O=C(N/N=C/c1ccc(-c2ccc([N+](=O)[O-])cc2)o1)C(O)c1ccccc1 (stereo unspecified),i,i,?,-29%,3%,22%
C/C(CCc1oc2ccc(C)cc2c1-c1ccc(C)o1)=N\O,nt,nt,nt,40µM*!,nt,nt
Cc1ccc(F)cc1NC(=O)c1ccc(NS(=O)(=O)c2ccc(Br)s2)cc1,16µM*,i,?,?,4%,?
CCCc1ccc(S(=O)(=O)N2CCN(C(C)C(=O)NC3CCCC3)CC2)cc1 (stereo unspecified),i,i,-3%,-5%,0%,7%
COC(=O)CNC(c1ccccc1)c1cc(Br)ccc1NC(=O)CCN1CCOCC1 (stereo unspecified),?,i,?,40µM*,8%,18µM*
O=C(NCc1nnc2c(-c3nc(C4CC4)no3)cccn12)c1ccc(F)cc1Cl,nt,nt,nt,71%,nt,nt
CCSc1nc(-c2ccc(OC)cc2)cc(-c2ccccc2)c1C#N,i,i,-3%,-4%,?,?
COc1cc2c3nnc(-c4ccc(F)cc4)c-3cn(Cc3cccc(C)c3)c2cc1OC,i,?,21µM*,?,?,?
Cc1cccc2cc(C#N)c(NCCNC(=S)NCCCN3CCOCC3)nc12,i,i,13%,10%,-2%[38.3 µM],?
CCCNC(=O)C1CCN(c2ccc(S(=O)(=O)N3CCOCC3)cc2Cl)CC1,?,i,1%,4%[57.4 µM],nt,2%
Cc1ccc(NC(=O)NC2CCN(S(=O)(=O)c3ccc(F)cc3)CC2)cc1,i,i,-8%,-25%,nt,6%
O=C(Cc1ccc(F)cc1)N1CCC2(CC1)CCN(Cc1cccs1)c1ccccc1O2,nt,nt,nt,-5%,nt,nt
Cc1nc2nc(CC(=O)Nc3ccccc3F)nn2c(C)c1Cc1ccc(Cl)cc1,nt,nt,nt,-26%,nt,nt
Cc1ccc(Nc2nc(N)nc(CCl)n2)cc1,?,?,-21%,356%,-2%,?
O=C(Cn1ncc(Cl)c(Cl)c1=O)N1CCOCC1,i,?,2.9µM*,0%,-3%,3.7µM*
CCn1c(SCc2cc(OC)c(OC)cc2Br)nc2cc(S(N)(=O)=O)ccc21,nt,nt,nt,-9%,nt,nt
N#Cc1c(N)nc2c(c1-c1ccc(F)cc1)CCC2,i,i,?,0%,2%,13µM*
COc1ccc(C(CCN2CCOCC2)c2c(O)cc(OC)cc2OC)cc1 (stereo unspecified),i,i,?,0%,-1%,24%
CCOC(=O)N1CCN(c2ccccc2O)CC1,i,i,-5%,-2%,-1%,11%
O=C(Nc1ccc(F)cc1F)c1ncoc1-c1cccc(Cl)c1,nt,nt,nt,-13%,nt,nt
CC(C)C[C@@H](COCc1cccc(C(F)(F)F)c1)N1CCN(C(=O)c2ccc(C(F)(F)F)cc2)CCC1=O,18µM*,?,nt,?,1%,nt
NC(=O)C(Oc1ccccc1Cl)c1ccccc1 (stereo unspecified),nt,nt,nt,33%,nt,nt
CC(C)N1CCc2c(sc(NC(=O)c3cc(-c4cccs4)nc4ccccc34)c2C(N)=O)C1,i,?,?,nt,1%,18µM*
Oc1ccc(Cc2ccccc2)cc1,nt,nt,nt,10%,nt,nt
SMILES,KB-V1 cytotox,KB-3-1 tox,SW480 rereplic,12-LOX inh,PINK1 expr mod,MCF10A rerep
O=C(CSc1ncnc2c1oc1ccccc12)NCC1CCCO1 (stereo unspecified),i,i,-10%,-8%,21%[38.3 µM],-3%
Cc1cccc(N2CCN(C(=O)c3cccc(S(=O)(=O)N4CCCCC4)c3)CC2)c1C,?,?,?,-5%,0%,15µM*
Cc1[nH]n2c(=O)c3c(nc2c1-c1ccc(Cl)cc1)CCC3,?,8.2µM*,-13%,nt,3%,?
Cc1ccc(Sc2c(CO)c(-c3ccccc3)nn2C)cc1,?,?,0.82µM*,-11%,1%,1µM*
c1ccc(C(c2ccccc2)N2CCN(c3nc4ccccc4n4cnnc34)CC2)cc1,9.2µM*,23µM*,2%,17%,3%,7.3µM*
O=C(CCC1CCCCC1)NCCCNC(=O)CCC1CCCCC1,nt,nt,nt,-35%,nt,nt
Cc1cccnc1NC(=O)CN1C(=O)COc2ccc(Cl)cc21,i,i,-8%,13µM*,1%,15%
O=C(Nc1ccc(S(=O)(=O)N2CCOCC2)cc1)c1ccc([N+](=O)[O-])o1,?,?,-9%,-36%,2%,?
CCOC(=O)Cn1c(=O)c2c3c(sc2n(CCCN(C)C)c1=O)CCC(C)C3 (stereo unspecified),nt,nt,nt,38%,nt,nt
COc1ccc(C(=O)/C=C2/C(=O)Nc3ccccc32)cc1,i,?,?,-27%,-3%,9.2µM*
Cc1ccc2nc(SCC(=O)N3CCCC3)nc(=O)n2c1,?,i,-5%,-8%,-2%,4%
CCC(O)CC(C(=O)NNc1ccccc1)C(=O)NNc1ccccc1 (stereo unspecified),i,?,-76%,11µM*,3%,?
COc1ccc(N/C=C/C(=O)c2sc(-c3ccccc3)nc2C)cc1,18µM*,?,?,-3%,7%,?
COc1cccc(C2CC(c3ccc(Br)cc3)=NN2C(=O)c2ccncc2)c1OC (stereo unspecified),?,18µM*,-40%,-4%,10%,?
CC1(C(=O)NCc2ccco2)Cc2c(-c3ccc(C(N)=O)cc3)ccnc2O1 (stereo unspecified),i,18µM*,nt,1%,7%,nt
Cc1cc(NC(=O)/C=C/c2ccco2)ccc1NC(=O)c1ccccc1,i,i,11%,-6%,-1%,17%
COc1cccc(-c2nnc(NC(=O)c3ccc(Cl)s3)o2)c1,i,?,25%,-12%,0%,6.5µM*
Cc1nc(NC(=S)NC(=O)c2cncc(Br)c2)ccc1Br,3.7µM*,?,7%,8%,-1%,0%
O=C(Nc1ccccc1Br)C12CC3CC(CC(Cl)(C3)C1)C2,nt,nt,nt,9%,nt,nt
CCCc1cc(C(=O)Cc2ccc(F)cc2)c(O)cc1O,i,i,-8%,?,?,?
Cc1c(C(=O)N/N=C/c2ccc(Cl)cc2)[nH]c2ccc(Cl)cc12,?,1µM*,2.1µM*,1%,0%,?
